This experiment can be described thus: protection of cells from dengue-induced CPE – secondary screen, flavivirus guanylyltransferase probe project (AID 624071).

SMILES strings stand for the structures. Calls of active or inactive are those of the source. No rule for the calls is given here.

`O=S(=O)(Nc1cc(SCc2ccccc2)c(O)c2ccccc12)c1ccc(Cl)cc1`: the compound was called inactive.

Take `COc1ccc(OC)c(S(=O)(=O)Nc2cc(SCC(=O)O)c(O)c3ccccc23)c1`: the result was inactive.

Take `O=[N+]([O-])c1cccc(S(=O)(=O)Nc2cc(Sc3nc4ccccc4s3)c(O)c3ccccc23)c1`: the compound was called inactive.

Consider `Cc1cc(C)c(S(=O)(=O)Nc2cc(SCC(=O)O)c(O)c3ccccc23)c(C)c1`, for which the compound was called inactive.

`O=C(O)CSc1cc(NS(=O)(=O)c2ccc(F)cc2)c2ccccc2c1O`: the result was inactive.

For the compound `Cn1c(=O)c2[nH]c(-c3ccccc3)c(O)c2n(C)c1=O`, the call was inactive.

Regarding `O=S(=O)(Nc1cc(Sc2ccccc2)c(O)c2ccccc12)c1ccc(F)cc1`, the compound was classed as inactive.

On to `O=[N+]([O-])c1cccc(S(=O)(=O)Nc2cc(SCc3ccccc3)c(O)c3ccccc23)c1`, for which the compound was called inactive.

`Cc1ccc(S(=O)(=O)Nc2cc(Sc3nc(C)cc(C)n3)c(O)c3ccccc23)cc1`: the call was inactive.

Regarding `O=C(O)CSc1cc(NS(=O)(=O)c2ccc(Br)cc2)c2ccccc2c1O`, the result was inactive.

Turning to `Cn1c(=O)c2[nH]c(-c3ccc(Cl)cc3)c(O)c2n(C)c1=O`, the compound was called inactive.

Consider `O=C(O)CSc1cc(NS(=O)(=O)c2ccc(Cl)cc2)c2ccccc2c1O`, for which the result was inactive.

Regarding `O=S(=O)(Nc1cc(Sc2ncn[nH]2)c(O)c2ccccc12)c1ccc(F)cc1`, the result was inactive.

Turning to `Cc1cc(F)ccc1S(=O)(=O)Nc1cc(SCC(=O)O)c(O)c2ccccc12`, the call was inactive.

For the compound `O=C(O)CSc1cc(NS(=O)(=O)c2cccc([N+](=O)[O-])c2)c2ccccc2c1O`, the result was inactive.

Turning to `O=S(=O)(Nc1cc(Cl)c(O)c2ccccc12)c1ccc(F)cc1`, the result was inactive.

Consider `O=C(O)CSc1cc(NS(=O)(=O)c2cccc3cccnc23)c2ccccc2c1O`, for which the compound was classed as inactive.

As to `Cc1ccc(S(=O)(=O)Nc2cc(SCC(=O)O)c(O)c3ccccc23)cc1`, the call was inactive.

For the origin of these results see PubChem BioAssay AID624071 (Southern Research Specialized Biocontainment Screening …, 2012).
